Screening results: PubChem BioAssay, The Scripps Research Institute Molecular Screening Center
PAFAH2 FP inh = PAFAH2 enzyme inhibitors, primary screen, biochemical, fluorescence polarization, human; recombinant PAFAH2, FP-rhodamine activity probe; inhibition, % at 3.39 µM; 0.99% of 340,000 active;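 active = inhibition above the mean over all tested compounds plus 3 SD, cut at about 30% in these data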;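 note: inhibitors block probe labeling of enzyme so polarization drops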
PP5 inh = PP5 phosphatase inhibitors, primary screen, biochemical, fluorescence; 0.18% of 320,000 active; Serine/threonine-protein phosphatase 5 (Homo sapiens), P53041; AID 1987, 2009; inhibition, % at 6.7 µM; purified PP5c, OMFP substrate fluorescence;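 active = inhibition above the campaign's mean inhibition across all tested compounds plus 3 SD, cut at about 9.5% in these data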
PAFAH1B3 FP inh = PAFAH1B3 enzyme inhibitors, primary screen, biochemical, fluorescence polarization, human; Platelet-activating factor acetylhydrolase IB subunit alpha1 (Homo sapiens), Q15102; inhibition, % at 3.39 µM; recombinant PAFAH1B3, FP-rhodamine probe; 0.28% of 340,000 active; AID 492972, 2010;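 active = inhibition above the screen-wide average of all tested compounds plus 3 SD, cut at about 25% in these data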
PAFAH1B2 FP inh = PAFAH1B2 enzyme inhibitors, primary screen, biochemical, fluorescence polarization, human. 1.2% of 340,000 active. Platelet-activating factor acetylhydrolase IB subunit alpha2 (Homo sapiens), P68402. recombinant PAFAH1B2, FP-rhodamine activity probe. inhibition, % at 3.39 µM;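 active = inhibition above the mean of all tested compounds plus 3 SD, cut at about 24% in these data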
Target sequence (P68402 whole entry, looked up): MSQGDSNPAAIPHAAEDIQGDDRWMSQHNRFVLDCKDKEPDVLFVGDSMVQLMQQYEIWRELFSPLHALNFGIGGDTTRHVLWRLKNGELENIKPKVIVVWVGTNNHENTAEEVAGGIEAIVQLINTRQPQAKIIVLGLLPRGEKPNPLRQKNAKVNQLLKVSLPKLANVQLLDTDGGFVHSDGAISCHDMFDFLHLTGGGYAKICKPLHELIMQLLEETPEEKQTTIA
PP1 counter = PP1-alpha phosphatase inhibitors, primary screen, counter-screen for PP5 inhibitor project, biochemical, fluorescence, OMFP substrate, single point. Serine/threonine-protein phosphatase PP1-alpha catalytic subunit (Homo sapiens), P62136. purified PP1alpha. inhibition, % at 6.7 µM. 0.9% of 320,000 active;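 active = inhibition above the mean inhibition of all tested compounds plus 3 SD, computed separately for each screening campaign, cut at about 15% in these data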
pPAFAH inh = pPAFAH enzyme inhibitors, primary screen, biochemical, fluorescence polarization, human; Platelet-activating factor acetylhydrolase (Homo sapiens), Q13093; recombinant pPAFAH, FP-rhodamine probe fluorescence polarization; inhibition, % at 3.39 µM; 1.5% of 330,000 active; AID 463082, 2010;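 active = inhibition above the mean inhibition across the screen plus 3 SD, cut at about 25% in these data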;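 note: inhibitors block binding of the rhodamine activity-based probe so polarization drops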
Target sequence (Q13093 whole entry, looked up): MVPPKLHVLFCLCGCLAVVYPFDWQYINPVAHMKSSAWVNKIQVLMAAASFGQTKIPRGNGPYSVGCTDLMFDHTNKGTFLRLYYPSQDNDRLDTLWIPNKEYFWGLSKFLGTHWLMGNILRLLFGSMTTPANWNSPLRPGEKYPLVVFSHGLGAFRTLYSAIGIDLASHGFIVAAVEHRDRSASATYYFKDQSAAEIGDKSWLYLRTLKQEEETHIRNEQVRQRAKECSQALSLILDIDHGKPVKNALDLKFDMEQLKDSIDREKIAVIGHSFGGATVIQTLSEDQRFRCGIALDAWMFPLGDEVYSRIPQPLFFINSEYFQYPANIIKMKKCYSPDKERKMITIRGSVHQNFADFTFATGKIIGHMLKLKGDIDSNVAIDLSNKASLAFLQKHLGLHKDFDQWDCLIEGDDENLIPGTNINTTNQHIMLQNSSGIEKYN
PAFAH2 confirm = PAFAH2 enzyme inhibitors, confirmation, biochemical, fluorescence polarization, human. shares compounds with PAFAH2 FP inh. recombinant PAFAH2, FP-rhodamine activity probe. inhibition, % at 3.39 µM. 65% of 2,300 active. AID 493030, 2011;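 active = mean inhibition over three repeats above a set limit taken from the earlier primary screen, cut at about 30% in these data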;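 note: inhibitor blocks binding of rhodamine activity probe so polarization falls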
Numbers stand for hits. This is a sample that favours compounds with a hit; in the whole collection about 3.4% have one here.

For Cc1cc(C)nc(NS(=O)(=O)c2ccc(NC(=O)c3ccc(O)cc3O)cc2)n1 the results were PAFAH2 FP inh inactive, PAFAH1B3 FP inh inactive and PAFAH1B2 FP inh inactive.
`Cc1ccc(/C=N/N2CCN(C3c4ccccc4-c4ccccc43)CC2)o1` gave PAFAH2 FP inh inactive, PP5 inh inactive, PAFAH1B3 FP inh inactive, PAFAH1B2 FP inh inactive, PP1 counter inactive and pPAFAH inh inactive.
For COc1cccc(NC(=O)COC(=O)/C=C/c2c(C)nn(-c3ccccc3)c2C)c1 the results were PAFAH2 FP inh 78.3, PP5 inh inactive, PAFAH1B3 FP inh inactive, PAFAH1B2 FP inh inactive, PP1 counter inactive, pPAFAH inh inactive and PAFAH2 confirm 80.3.
OCC1OCOC2C(CO)OCOC12 (stereo unspecified) was read as PAFAH2 FP inh inactive, PAFAH1B3 FP inh inactive and PAFAH1B2 FP inh inactive.
Screening COc1ccc(N2CCN(c3ncnc4scc(-c5ccc(C)cc5)c34)CC2)cc1 returned PAFAH2 FP inh inactive, PP5 inh inactive, PAFAH1B3 FP inh inactive, PAFAH1B2 FP inh inactive, PP1 counter inactive and pPAFAH inh inactive.
Screening COc1cc(NC(=O)CNC(c2ccccc2)c2ccccc2)cc(OC)c1OC returned PAFAH2 FP inh inactive, PP5 inh inactive, PAFAH1B3 FP inh inactive, PAFAH1B2 FP inh inactive, PP1 counter inactive and pPAFAH inh inactive.
CC1CCCCN1C(=O)COC(=O)c1cc(-c2cccs2)nn1-c1ccccc1 (stereo unspecified) was read as PAFAH2 FP inh inactive, PP5 inh inactive, PAFAH1B3 FP inh inactive, PAFAH1B2 FP inh inactive, PP1 counter inactive and pPAFAH inh inactive.
Screening Cc1cc2c(C)nc(N/N=C/c3ccc(F)cc3)nc2o1 returned PAFAH2 FP inh inactive, PP5 inh inactive, PAFAH1B3 FP inh inactive, PAFAH1B2 FP inh inactive, PP1 counter inactive and pPAFAH inh inactive.
For O=[N+]([O-])c1ccccc1Oc1cnc2ccccc2n1 the results were PAFAH2 FP inh inactive, PP5 inh inactive, PAFAH1B3 FP inh inactive, PAFAH1B2 FP inh inactive, PP1 counter inactive and pPAFAH inh inactive.
Screening O=C(NNS(=O)(=O)c1ccccc1)c1ccccc1-n1cccc1 returned PAFAH2 FP inh inactive, PP5 inh inactive, PAFAH1B3 FP inh inactive, PAFAH1B2 FP inh inactive, PP1 counter inactive and pPAFAH inh inactive.
For O=C(O)CN=C(NS(=O)(=O)c1ccc(Cl)cc1)c1ccccc1 the results were PAFAH2 FP inh 34.8, PP5 inh inactive, PAFAH1B3 FP inh inactive, PAFAH1B2 FP inh inactive, PP1 counter inactive, pPAFAH inh inactive and PAFAH2 confirm inactive.
Screening CN(C)S(=O)(=O)N(CC(=O)N(Cc1ccccc1)Cc1ccccc1)c1ccccc1 returned PAFAH2 FP inh 38, PP5 inh inactive, PAFAH1B3 FP inh inactive, PAFAH1B2 FP inh inactive, PP1 counter inactive, pPAFAH inh inactive and PAFAH2 confirm inactive.
`COc1ccc(-c2noc(CN3CCN(C(=O)c4cccs4)CC3)n2)c(OC)c1OC` gave PAFAH2 FP inh inactive, PP5 inh inactive, PAFAH1B3 FP inh inactive, PAFAH1B2 FP inh inactive, PP1 counter inactive and pPAFAH inh inactive.
For COc1cccc(C2C(C(=O)c3cc4ccccc4o3)=C(O)C(=O)N2c2cc(C)on2)c1OC (stereo unspecified) the results were PAFAH2 FP inh 36, PP5 inh inactive, PAFAH1B3 FP inh inactive, PAFAH1B2 FP inh inactive, PP1 counter 15, pPAFAH inh inactive and PAFAH2 confirm inactive.
`Cc1noc(C)c1COC(=O)CNC(=O)c1ccc(Cl)cc1` gave PAFAH2 FP inh inactive, PP5 inh inactive, PAFAH1B3 FP inh inactive, PAFAH1B2 FP inh inactive, PP1 counter inactive and pPAFAH inh inactive.
Screening COc1ccc(OC)c(/C=C/C(=O)OCC(=O)NCc2ccccc2)c1 returned PAFAH2 FP inh 46.4, PAFAH1B3 FP inh inactive, PAFAH1B2 FP inh inactive, pPAFAH inh inactive and PAFAH2 confirm inactive.
`C[C@H](CO)N1C[C@H](C)[C@@H](CN(C)S(=O)(=O)c2cn(C)cn2)Oc2ccc(NC(=O)Cc3ccccc3)cc2C1=O` gave PAFAH2 FP inh inactive, PAFAH1B3 FP inh inactive, PAFAH1B2 FP inh inactive and pPAFAH inh inactive.
`O=C(N/N=C/c1coc2ccccc2c1=O)c1cc(Br)c(O)c(Br)c1` gave PAFAH2 FP inh 71.1, PAFAH1B3 FP inh inactive, PAFAH1B2 FP inh inactive and PAFAH2 confirm 54.8.
For CC1C=CCC2C(=O)N(c3ccc(Cl)cc3O)C(=O)C12 (stereo unspecified) the results were PAFAH2 FP inh 34.9, PP5 inh inactive, PAFAH1B3 FP inh inactive, PAFAH1B2 FP inh inactive, PP1 counter inactive, pPAFAH inh inactive and PAFAH2 confirm inactive.
`CCc1ccc(/C=C2\Oc3c(ccc(O)c3CN3CCN(C)CC3)C2=O)cc1` gave PAFAH2 FP inh 58, PP5 inh inactive, PAFAH1B3 FP inh inactive, PAFAH1B2 FP inh inactive, PP1 counter inactive, pPAFAH inh inactive and PAFAH2 confirm 53.
For O=C(NC(=S)NNC(=O)c1ccc(Cl)cc1Cl)c1cccnc1 the results were PAFAH2 FP inh inactive, PP5 inh inactive, PAFAH1B3 FP inh inactive, PAFAH1B2 FP inh inactive, PP1 counter inactive and pPAFAH inh inactive.
O=C(CN1C(=O)C2CC=CCC2C1=O)Nc1nnc(SCc2c(Cl)cccc2Cl)s1 (stereo unspecified) was read as PAFAH2 FP inh 77.8, PP5 inh inactive, PAFAH1B3 FP inh inactive, PAFAH1B2 FP inh inactive, PP1 counter inactive, pPAFAH inh inactive and PAFAH2 confirm 74.3.
Screening CCN1CCN(Cc2c(O)ccc3c2O/C(=C\c2ccc(C)cc2)C3=O)CC1 returned PAFAH2 FP inh 33, PP5 inh inactive, PAFAH1B3 FP inh inactive, PAFAH1B2 FP inh inactive, PP1 counter inactive, pPAFAH inh inactive and PAFAH2 confirm inactive.
For COc1ccccc1/C=N/OC(=O)c1ccc(C)cc1 the results were PAFAH2 FP inh 87, PP5 inh inactive, PAFAH1B3 FP inh inactive, PAFAH1B2 FP inh inactive, PP1 counter inactive, pPAFAH inh inactive and PAFAH2 confirm 75.
`Cn1nccc1C(=O)OCC(=O)Nc1cccc(Cl)c1` gave PAFAH2 FP inh 66.2, PP5 inh inactive, PAFAH1B3 FP inh inactive, PAFAH1B2 FP inh inactive, PP1 counter inactive, pPAFAH inh inactive and PAFAH2 confirm 52.5.
CC1(C)C(=O)N(c2ccccc2Cl)C(=O)c2ccccc21 was read as PAFAH2 FP inh inactive, PP5 inh inactive, PAFAH1B3 FP inh inactive, PAFAH1B2 FP inh inactive, PP1 counter inactive and pPAFAH inh inactive.
